Reference: PubChem BioAssay (EPA / NIEHS)
Active and inactive are the calls of the source. How the source made its calls: active means hit-call score of the fitted dose curve at least 0.9, where 1 is the maximum; inactive means score below 0.9.

Target: CCAAT/enhancer-binding protein beta (Homo sapiens) (UniProt P17676)
Test: ATG_C_EBP_CIS: Attagene CIS-FACTORIAL HepG2 Assay for human CCAAT/Enhancer Binding Protein (C/EBP) beta (AID 2282927)
Settings: HepG2 Attagene cis-factorial transcription factor reporter; actives raise or lower the signal
Protocol: ATG_CIS is a cell-based, multiplexed-readout assay that uses HepG2, a human liver cell line, with measurements taken at 24 hours after chemical dosing in a 24-well plate.ATG_C_EBP_CIS is one of 52 assay component(s) measured or calculated from the ATG_CIS assay. It is designed to make measurements of mRNA induction, a form of inducible reporter, as detected with fluorescence intensity signals by Reverse transcription polymerase chain reaction (RT-PCR) and Capillary electrophoresis technology.Data from the assay component ATG_C_EBP_CIS was analyzed into 1 assay endpoint. This assay endpoint, ATG_C_EBP_CIS, was analyzed with bidirectional fitting relative to DMSO as the negative control and baseline of activity. Using a type of inducible reporter, measures of mRNA for gain or loss-of-signal activity can be used to understand the reporter gene at the transcription factor-level as they relate to the gene CEBPB. Furthermore, this assay endpoint can be referred to as a primary readout, because this assay has produced multiple assay endpoints where this one serves a reporter gene function. To generalize the intended target to other relatable targets, this assay endpoint is annotated to the dna binding intended target family, where the subfamily is basic leucine zipper.
Human liver HepG2 cells are transiently transfected with multiple reporter transcription units (MRTUs) in 6-well plates using FuGene 6 reagent (Roche; 3 ml FuGene/1 mg DNA). The MRTU constructs are regulated by a cis-regulating element (promoter). […] A major difference between the CIS and TRANS system is that in CIS activities of endogenous TFs are measured, whereas the TRANS assay evaluates changes in activities of exogenous, chimeric NR-Gal4 proteins. […] At the end of 24 hour incubation, total RNA was isolated using TriZol reagent (Invitrogen). The isolated RNA is then reverse-transcribed using oligo(dT) primer and Mo-MLV reverse transcriptase (Invitrogen) with DNAse I (Ambion) treatment for 30 min. The one-tenth of the produced cDNA was amplified by PCR using Taq DNA polymerase (Invitrogen) and two reporter sequence-specific primers. The PCR products were fluorescently labeled by primer extension with 6-arboxyfluorescein (6-FAM) 5'-labeled reporter sequence-specific primer (2 min at 95 C, 20 s at 68 C and 10 min at 72 C) and these products were digested with 5U of HpaI (New England Biolabs) for 2h at 37 C. The fragments were purified using Qiaquick PCR columns (Qiagen), analyzed on an ABI 3130xL genetic analyzer (Applied Biosystems) with peak positions identified by using a set of X-rhodamine (ROX)-labeled MapMarker1000 molecular weight standards (BioVentures). The raw capillary electrophoresis data was processed using Attagraph software (Attagene).

Chain of CCAAT/enhancer-binding protein beta (Homo sapiens) (P17676 whole entry, looked up): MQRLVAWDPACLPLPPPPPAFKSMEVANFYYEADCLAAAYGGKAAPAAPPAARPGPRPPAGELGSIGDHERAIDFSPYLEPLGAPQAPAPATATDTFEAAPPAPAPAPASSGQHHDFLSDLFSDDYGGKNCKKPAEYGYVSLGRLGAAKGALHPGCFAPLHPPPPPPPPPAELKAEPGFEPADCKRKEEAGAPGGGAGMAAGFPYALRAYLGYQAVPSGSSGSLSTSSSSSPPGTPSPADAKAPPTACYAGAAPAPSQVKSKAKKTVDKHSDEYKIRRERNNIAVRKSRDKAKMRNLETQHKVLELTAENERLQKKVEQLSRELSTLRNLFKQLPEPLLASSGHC

Row | Compound | outcome | AC50
1 | CCCNC(=O)NS(=O)(=O)c1ccc(Cl)cc1 | inactive | –
2 | N[C@H]1C(O)O[C@H](CO)[C@H](O)[C@@H]1O (stereo not given in full) | inactive | –
3 | O=CC1CC1 | inactive | –
4 | CCOC(=O)Cc1cccc2ccccc12 | inactive | –
5 | CC(=O)NS(=O)(=O)c1ccc(N)cc1 | inactive | –
6 | C=C1C2CCC(C2)C1(C)C (stereo not given) | inactive | –
7 | Cc1ccc(OC(=O)CC(C)C)cc1 | inactive | –
8 | Cc1ccccc1C | inactive | –
9 | CCCc1ccc(OC)cc1 | inactive | –
10 | CCCCCCCCCCCCCCCCCC#N | inactive | –
11 | Cc1ccc(C(C)c2ccc(C)c(C)c2)cc1C | inactive | –
12 | C=CC(=O)OCCC(=O)O | inactive | –
13 | [Cl][Nd]([Cl])[Cl] | inactive | –
14 | O=C(OCC1CCC2OC2C1)C1CCC2OC2C1 (stereo not given) | inactive | –
15 | C=C[C@](C)(O)CC[C@@H]1[C@@]2(C)CCCC(C)(C)[C@@H]2CC[C@@]1(C)O | inactive | –
16 | Nc1ccc2cc3ccccc3cc2c1 | inactive | –
17 | COCCCOCCCOC | inactive | –
18 | O=C1CCCCCN1SSN1CCCCCC1=O | inactive | –
19 | O=C(Nc1cccc(C(F)(F)F)c1)c1cc(Br)cc(Br)c1O | inactive | –
20 | CC(=O)OCC(=O)[C@@]12N=C(C)O[C@@H]1C[C@H]1[C@@H]3CCC4=CC(=O)C=C[C@]4(C)[C@H]3[C@@H](O)C[C@@]12C | inactive | –

Row | Compound | outcome | AC50
21 | c1ccc2c(c1)ccc1ncccc12 | inactive | –
22 | CCCCCCCC/C=C\CCCCCCCC(=O)OCCO | – | 69 µM (active)
23 | O=C(C(Cl)Cl)N1CCOC12CCCCC2 | inactive | –
24 | C=CC=CC=CCCCCC | inactive | –
25 | O=S(=O)(O)c1cc(S(=O)(=O)O)c2ccc3c(S(=O)(=O)O)cc(S(=O)(=O)O)c4ccc1c2c43 | inactive | –
26 | CC/C=C\CCOC(=O)CCCCC | inactive | –
27 | COc1ccc(C(Cl)=C(c2ccc(OC)cc2)c2ccc(OC)cc2)cc1 | inactive | –
28 | C(=CC=Nc1ccccc1)C=CNc1ccccc1 | inactive | –
29 | CC=C1CC2C=CC1C2 (stereo not given) | inactive | –
30 | CCOC(=O)NNc1nncc2ccccc12 | inactive | –
31 | O=C1C=CC(=O)O1 | inactive | –
32 | CC(=O)OCc1ccco1 | inactive | –
33 | O=S1(=O)OC(c2ccc(O)cc2)(c2ccc(O)cc2)c2ccccc21 | inactive | –
34 | CCOC(=O)c1ccccc1C(=C1C=C(Br)C(=O)C(Br)=C1)c1cc(Br)c(O)c(Br)c1 | – | 18.8 µM (active)
35 | Nc1ccc(-c2ccc(F)cc2)cc1 | inactive | –
36 | CCOC(=O)[C@H](C)O | inactive | –
37 | C=C(C)CCO | inactive | –
38 | CC(=O)OC(C)C | inactive | –
39 | CC1OC1C1CCC2(C)OC2C1 (stereo not given) | inactive | –
40 | CC(=O)Nc1ccc2c(c1)Cc1cc(NC(C)=O)ccc1-2 | inactive | –
